Experimental data taken from publication PMC5540273 (PLoS ONE, 2017).

System: PRKX
Conditions: concentration: 1 μM,replicates: in singlicate; n = 1
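Also: KINOMEscan kinase panel screen.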

Row | SMILES | %Inh
1 | O=C(Nc1ccccc1)c1cccc(Oc2ccc3nccn3n2)c1 | 70%
2 | Cc1ccc(CC(=O)N2CCc3cc(-c4cn(C)c5ncnc(N)c45)ccc32)cc1 [GSK2634758] | 12%
3 | COC(=O)c1cccc(NC(=O)NC2CCN(c3ccnc(NCc4ccc(F)cc4)n3)CC2)c1 [GSK1379860] | 9%
4 | Cc1n[nH]c2cc(Nc3ccnc(Nc4cccc(CN5CCOCC5)c4)n3)ccc12 [GW682569] | 0%
5 | CCN1CCN(CCCC(=O)Nc2n[nH]c3nc(-c4ccc(O)cc4)c(Br)cc23)CC1 [SB-731579] | 0%
6 | COc1ccc(Nc2nccc(N3CCC(NC(=O)c4cccc(C#N)c4)C3)n2)cc1 (stereo not shown) [GSK1379730] | 0%
7 | C[C@@H](Oc1cc(-n2cnc3cc(-c4ccncc4)ccc32)sc1C(N)=O)c1ccccc1Cl [GSK479719] | 2%
8 | Cc1nnc(-c2ccc3occ(-c4ccc(S(C)=O)cc4)c3n2)o1 (stereo not shown) | 0%
9 | Cn1cc(-c2cccc3c(N)c(C(N)=O)nnc23)cn1 | 3%
10 | Cl.Nc1n[nH]c2cc(-c3ccccn3)ccc12 [GSK2189892] | 13%
11 | COc1cccc(CNC(=O)NC2CCN(c3ccnc(Nc4cc(OC)c(OC)c(OC)c4)n3)C2)c1 (stereo not shown) [GSK1379765] | 33%
12 | Cc1ccc(C(=O)Nc2ccc(Oc3ccc4nc(NC(=O)C5CC5)cn4c3)c(F)c2)c(=O)n1-c1ccccc1 | 0%
13 | Cc1cccc2c(-c3ccncc3)c(-c3ccc(F)cc3)nn12.Cl [GW461487] | 3%
14 | C[C@@H](Oc1cc(-n2cnc3ccc(-c4ccncc4)cc32)sc1C(N)=O)c1ccccc1Cl [GSK483724] | 33%
15 | CNC(=O)c1ccccc1Nc1nc(Nc2cccc(CS(C)(=O)=O)c2)ncc1C.O=CO [GSK1520489] | 0%
16 | COc1cc2c(Nc3ccc(NC(=O)c4ccccc4)cc3)ncnc2cc1OCCCN1CCOCC1 [GSK301329] | 22%
17 | O=C(Nc1ccc(Oc2ccc3nc(NC(=O)C4CC4)cn3n2)c(F)c1)c1cccn(-c2ccccc2)c1=O | 0%
18 | COc1cc(Nc2nccc(N3CCC(NC(=O)c4cccc(C#N)c4)C3)n2)cc(OC)c1OC (stereo not shown) [GSK1379751] | 0%
19 | CC(C)S(=O)(=O)N1CCN(Cc2ccc3c(c2)nc(NC(=O)c2ccsc2)n3C[C@H](O)c2ccccc2)CC1 [GW635815] | 16%

Row | SMILES | %Inh
20 | Cn1ccc2ncnc(Oc3ccc(NC(=O)Nc4cccc(C(F)(F)F)c4)c(F)c3)c21 | 0%
21 | Cc1ccc2c(-c3ccnc(Nc4ccc(C(F)(F)F)cc4)n3)cnn2n1 [GW819776] | 0%
22 | C[C@@H]1CNc2c(sc3ccc4nc(-c5ccncc5)ccc4c23)C(=O)N1 | 34%
23 | Cn1ccc2ncnc(Oc3ccc(NC(=O)Nc4cccc(C(F)(F)F)c4)c(Cl)c3)c21 | 0%
24 | COc1cccc(OC)c1C(=O)Nc1cccc(-c2nn3ccccc3c2-c2ccnc(Nc3cccc(F)c3)n2)c1 [GSK361065] | 0%
25 | CN1CCN(CCCNc2nccc(-c3c(-c4ccc(F)cc4)nn4cc(C(N)=O)ccc34)n2)CC1 [GW622475] | 8%
26 | CCCC(=O)Nc1n[nH]c2ncccc12 [SB-601436] | 0%
27 | Cn1ccc2ncnc(Oc3ccc(NC(=O)Nc4cc(C(C)(C)C)on4)c(Cl)c3)c21 | 17%
28 | Cl.c1ccc(Oc2ccc(Nc3ccnc4cc(-c5ccc(CN6CCNCC6)o5)ccc34)cc2)nc1 [GW567142] | 20%
29 | CC(=O)Nc1ccc(-c2cc3ncnc(SCC(=O)O)c3s2)cc1 | 24%
30 | Cc1ccc(Nc2ccnc(Nc3ccc4c(c3)CS(=O)(=O)C4)n2)cc1O.Cl [GW579362] | 0%
31 | COc1cccc(C2=C(Nc3cccc(Cl)c3)C(=O)NC2=O)c1 [SB-341556] | 21%
32 | OCCn1cc(-c2cnc3nnn(Cc4ccc5ncccc5c4)c3n2)cn1 | 0%
33 | Cn1ccc2ncnc(Oc3ccc(NC(=O)Nc4cncc(C(F)(F)F)c4)c(Cl)c3)c21 | 0%
34 | CN(c1cccc(CNc2nc(Nc3ccc4c(c3)CC(=O)N4)ncc2C(F)(F)F)c1)S(C)(=O)=O | 0%
35 | Cl.Cl.NC[C@H](CC1CCCCC1)NC(=O)c1ccc(-c2ccnc3[nH]ccc23)s1 [GSK1581428] | 97.9%
36 | N#Cc1cccc(C(=O)NC2CCN(c3ccnc(Nc4ccc(F)cc4)n3)C2)c1 (stereo not shown) [GSK1379708] | 14%
37 | c1ccc(Oc2ccc(Nc3ccnc4ccc(-c5ccccn5)cc34)cc2)cc1 [GW407034] | 12%
